# Measured values taken from PubChem BioAssay AID463173 (ICCB-Longwood Screening Facility, Harvard Medical School, 2010).
# Out of some 52,000 compounds screened, about 4,300 (8.3%) were called active. No stated cut-off is given here; in the data, active means survival mostly below about 52% (no sharp cut-off); inactive means mostly above about 56%. The list comes from a sample in which actives are over-represented; it also holds similar structures and randomly drawn compounds.
# System: DeltatarO mutant
# Assay: growth inhibition of S. aureus wild type versus tarO mutant, primary screen, teichoic acid synthesis inhibitors, RN4220, OD600 (AID 463173)
# Details: OD600, 18 h, active compounds read low, screened at 18.75 µg/mL (by protocol)
row,SMILES,survival
1,COc1cc(NC(=O)c2cc3nc(-c4ccc(C)cc4)cc(C(F)(F)F)n3n2)cc(OC)c1OC,41% (active)
2,CCOc1ccc(OCC)c(NS(=O)(=O)c2c(C(=O)N3CCCCCC3)c(C)n(C)c2C)c1,76% (inactive)
3,Cc1ccc(NC(=O)CN2C(=O)C(C)(C)c3cc(S(=O)(=O)N4CCCCC4)ccc32)c(Br)c1,67% (inactive)
4,COC(=O)c1sccc1S(=O)(=O)N(CC(=O)NCc1ccc(C)cc1)c1ccc(C)c(C)c1,68% (inactive)
5,CC(C)(C)NS(=O)(=O)c1ccc2oc3ccc(S(=O)(=O)NC(C)(C)C)cc3c2c1,86% (inactive)
6,CC1(C)CC(=O)C=C(NCC2CCNCC2)C1,95% (inactive)
7,COc1ccc(C2CC(=O)c3c([nH]c(C(=O)OC4CCCC4)c3C)C2)cc1OC (stereo unspecified),128% (inactive)
8,COc1cccc(Cn2c(=O)n(-c3ccc(Br)cc3F)c(=O)c3sc4ccccc4c32)c1,96% (inactive)
9,CCOc1ccc(NC(=O)c2cc(=O)c3ccc(C)c(C)c3o2)cc1,60% (inactive)
10,Cc1ccc(C(=O)CSc2nnc(CSc3nc(C)cc(C)n3)n2C)cc1,88% (inactive)
11,CCn1cc(C(=O)NCCc2ccc(Cl)cc2)c(=O)c2cc(S(=O)(=O)N3CCC(C)CC3)ccc21,105% (inactive)
12,COc1cc(-c2noc(CSc3nc(-c4ccc(F)cc4)cc(=O)[nH]3)n2)cc(OC)c1OC,69% (inactive)
13,Cc1ccccc1C(=O)N1CCC(C(=O)Nc2ccc(F)cc2F)CC1,67% (inactive)
14,O=C1C2C3C=CC(C3)C2C(=O)N1CCN1CCN(S(=O)(=O)c2ccc(Br)cc2)CC1 (stereo unspecified),60% (inactive)
15,CCCn1c(=S)[nH]c2c1c(=O)[nH]c(=O)n2C,66% (inactive)
16,O=C(NCCc1csc2nc(-c3cccc(F)c3)nn12)c1ccc(Br)o1,76% (inactive)
17,O=C1SC(Nc2ccc(Cl)cc2)C(=O)N1Cc1ccccc1 (stereo unspecified),107% (inactive)
18,CCc1ccc(S(=O)(=O)Nc2cccc(-c3ccc(OC)nn3)c2)s1,76% (inactive)
19,Cc1ccc(OCCOCCn2c(-c3ccc(Cl)cc3)nc3ccccc3c2=O)cc1,39% (active)
20,CCc1ccc(-c2nn(CC(=O)NC3CCCC3)c3c2cnc2ccc(C)cc23)cc1,37% (active)
21,Cc1ccc(C)c(N2CCN(C(=O)CCS(=O)(=O)c3ccc4c(c3)CC(=O)N4C)CC2)c1,89% (inactive)
22,CCC(Sc1nc2cc(OC)c(OC)cc2c2nc(-c3ccccc3)nn12)C(=O)Nc1cccc(C)c1 (stereo unspecified),80% (inactive)
23,COCCN1C(=O)c2[nH]nc(-c3cc(C)ccc3O)c2C1c1ccc(C(C)C)cc1 (stereo unspecified),1% (active)
24,COc1cc(NC(=O)Cn2nc(C(F)(F)F)c3c2CCC3)cc(OC)c1OC,130% (inactive)
25,COc1ccc(CNC(=O)COCc2cc(-c3ccc4c(c3)OCO4)on2)cc1,94% (inactive)
26,CN1C(=O)Cc2cc(S(=O)(=O)NCc3ccccc3Cl)ccc21,90% (inactive)

row,SMILES,survival
1,Cc1cc(C(=O)Nc2c(C)nc3ccccn3c2=O)ccc1[N+](=O)[O-],92% (inactive)
2,Cc1ccc2oc(C(=O)Nc3ccc(S(=O)(=O)Nc4ncccn4)cc3)cc(=O)c2c1,70% (inactive)
3,CCc1ccc(NCc2cccn2-c2nnc(N3CCCCCC3)s2)cc1,-6% (active)
4,COc1ccc(S(=O)(=O)N2CCN(Cc3ccc4c(c3)OCO4)CC2)cc1OC,43% (active)
5,Cc1ccc(CN(CC(=O)NC2CCCC2)C(=O)CSc2nnc(COc3ccccc3)o2)cc1,80% (inactive)
6,O=C(OCCN1CCOCC1)c1ccccc1,88% (inactive)
7,Cc1ccc(-n2nc(C(=O)Nc3cccc(C#N)c3)c3c4ccccc4n(C)c3c2=O)cc1,129% (inactive)
8,Cc1ccccc1CCNC(=O)c1cc2cc(S(=O)(=O)N3CCCCC3)ccc2n1C,20% (active)
9,CCCC(=O)C1=C(c2ccc(C)cc2)N(C(=O)CCC)n2cnnc2S1,130% (inactive)
10,CCOc1ccc(NS(=O)(=O)c2cc(Br)cc3c2N(C(=O)C2CC2)CC3)cc1,79% (inactive)
11,Cc1ccsc1CN(C(=O)COc1ccccc1Cl)C1CCS(=O)(=O)C1 (stereo unspecified),86% (inactive)
12,CCOc1ccccc1CNC(=O)C1CCN(S(=O)(=O)c2ccc3c(ccn3C)c2)CC1,96% (inactive)
13,COC(=O)C1=C(c2ccccc2)c2ccccc2S(=O)(=O)N1CC(=O)Nc1ccccc1Cl,37% (inactive)
14,Cc1cc(F)ccc1S(=O)(=O)Nc1ccc2oc3c(c2c1)CC(C)CC3 (stereo unspecified),56% (inactive)
15,COc1ccccc1-c1nc2c(c(SCC(=O)Nc3ccccc3F)n1)Cc1c(CO)cnc(C)c1O2,88% (inactive)
16,CN(C)c1ccc(NC(=O)CN2CCN(CC(=O)Nc3ccc(Br)cc3)CC2)cc1,80% (inactive)
17,CSc1nsc(NC(=O)Nc2ccccc2C(F)(F)F)n1,13% (active)
18,CCN(CC)S(=O)(=O)c1ccc(NC(=O)CCc2c(C)nc3cc(-c4ccc(Cl)cc4)nn3c2C)cc1,92% (inactive)
19,Cc1ccccc1CNC(=O)CN1C(=O)CSc2ccc(S(=O)(=O)N(C)C)cc21,78% (inactive)
20,CCN1C(=O)C(O)(c2c(C)[nH]c3ccccc23)c2ccccc21 (stereo unspecified),54% (inactive)
21,COc1ccc(CCNC(=O)CSc2n[nH]c(-c3ccccc3Cl)n2)cc1OC,101% (inactive)
22,Cc1ccc(N(C)S(=O)(=O)c2nnc(NC(=O)c3ccco3)s2)cc1,57% (inactive)
23,Cc1cc(SCC(=O)NCc2ccc(Cl)cc2)nc(=O)[nH]1,86% (inactive)
24,Nc1ccc(N2CCN(c3ncc(C(F)(F)F)cc3Cl)CC2)c(C(F)(F)F)c1,-5% (active)
25,Cc1ccc(OCCSc2nc3ccccc3n2CC(=O)N2CCOCC2)cc1C,53% (inactive)
26,Cc1cccc(Cc2c(C)nc3nc(SCc4ccccc4F)nn3c2C)c1,84% (inactive)

row,SMILES,survival
1,Cc1ccc(NC(=O)c2sc3nc(-c4ccncc4)ccc3c2N)cc1,131% (inactive)
2,COc1cc(OC)cc(-c2nc(-c3cccc(C)c3)no2)c1,-3% (active)
3,CC1=C(C(=O)NCc2cccc(F)c2)C2(CCCCCC2)OC1=O,55% (inactive)
4,COc1cccc(C(=O)Nc2nc(-c3ccc(Br)cc3)ns2)c1,65% (inactive)
5,O=c1cc2nc(-c3ccccc3F)nc(SCc3ccc(Br)cc3)n2[nH]1,0% (active)
6,COc1ccc(C)cc1NC(=O)CC1NCCNC1=O (stereo unspecified),76% (active)
7,COc1cccc(CNC(=O)c2cnc(N3CCCCC3)c3ccccc23)c1,86% (inactive)
8,CN(C)CCNC(=O)C(=O)NCC(c1cccnc1)N1CCN(c2ccccc2)CC1 (stereo unspecified),54% (active)
9,Cc1cccc(NC(=O)C2CCN(S(=O)(=O)c3ccc(F)cc3)CC2)c1C,60% (inactive)
10,Nc1nc2nc(-c3ccccc3)cc(=O)n2[nH]1,84% (inactive)
11,CCOC(=O)c1ccc(N2C(=O)c3n[nH]c(C)c3C2c2ccc(OCC)cc2)cc1 (stereo unspecified),52% (inactive)
12,COc1cc(NC(=O)C(Cc2ccccc2)NS(=O)(=O)c2cccs2)cc(OC)c1 (stereo unspecified),102% (inactive)
13,CC1CCN(C(=O)Cn2c(=O)oc3cc(S(=O)(=O)N4CCCCC4)ccc32)CC1,86% (inactive)
14,Cc1cc(C)cc(NC(=O)C2CCCN(S(=O)(=O)c3cccc4nsnc34)C2)c1 (stereo unspecified),105% (inactive)
15,O=c1c2oc3ccccc3c2n(Cc2ccccc2Cl)c(=O)n1Cc1ccc2c(c1)OCO2,65% (inactive)
16,CC1CCCC(C)N1C(=O)CN1CCC(N2CCCCC2)CC1 (stereo unspecified),94% (inactive)
17,O=C(Nc1ccccc1F)C(Cc1ccccc1)n1cccc1 (stereo unspecified),77% (inactive)
18,Cc1nnc(N2CCN(c3cccc(C(F)(F)F)c3)CC2)c2c1nnn2Cc1ccccc1,80% (inactive)
19,Cc1cc(-c2ccc(C)c(S(=O)(=O)N(C)c3ccc(C)c(C)c3)c2)on1,86% (inactive)
20,CCCCOC(=O)c1ccc(NC(=O)Cn2nnc3sc4c(c3c2=O)CCCC4)cc1,67% (inactive)
21,Cc1c(C(=O)Nc2ccccc2)sc2nc(-c3cc4ccccc4oc3=O)[nH]c(=O)c12,66% (inactive)
22,Cc1cc(Nc2ccc(Br)cc2)n2nc(-c3ccccc3C)nc2n1,27% (active)
23,CC(C)(CO)C(O)C(=O)NN (stereo unspecified),84% (inactive)
24,Cc1ccc2[nH]c3c(=O)n(CC(=O)NC(C)C)ncc3c2c1,6% (active)
25,O=C(NCc1ccccc1)C(c1ccco1)N(C(=O)c1csnn1)c1ccccc1 (stereo unspecified),81% (inactive)
26,O=c1n(Cc2ccc([N+](=O)[O-])cc2)c2ccccc2c2nc(-c3ccccc3)nn12,129% (inactive)

row,SMILES,survival
1,CCCCOc1ccc(Cn2c(=O)oc3ccc(C)cc32)cc1,40% (active)
2,CCOC(=O)c1cc(-c2ccccc2)n(-c2cccc(C(=O)Nc3cccc(F)c3)c2)c1C,135% (inactive)
3,Cc1ccc(CNC(=O)CCC(=O)N2CCSc3ccccc32)cc1,113% (inactive)
4,COc1ccc(-c2noc(CSc3nc4ccc(C)cc4[nH]3)n2)cc1,39% (active)
5,COc1cccc(C(=O)Nc2cccc(C(=O)OCc3cc(=O)n4nc(C(C)C)sc4n3)c2)c1,101% (inactive)
6,O=C(Cn1nnc(-c2ccc(Cl)cc2)n1)NCc1ccc(F)cc1,78% (inactive)
7,COc1ccccc1Nc1ncnc2c1nc1n2CCCCC1,128% (inactive)
8,COc1ccc(OCc2nc3ccccc3n2C(C)C)cc1,88% (inactive)
9,COc1ccc(-c2noc(CN(C(=O)c3ccc(C)cc3C)C(C)C)n2)cc1,-3% (active)
10,Cc1ccc(Cl)cc1-n1c(SCC(=O)NCc2ccccc2)nc2n[nH]c(C)c2c1=N,81% (inactive)
11,Cc1cccn2c(=O)c3cc(C(=O)NCc4ccccc4Cl)sc3nc12,62% (inactive)
12,CCc1ccc(C2c3c(-c4ccccc4)n[nH]c3C(=O)N2c2ccc(C(=O)O)cc2)cc1 (stereo unspecified),48% (active)
13,CCOc1ccc(C(=O)NCC(c2ccc3c(c2)OCO3)N2CCN(c3ccc(F)cc3)CC2)cc1 (stereo unspecified),87% (inactive)
14,Cn1c(COc2ccccc2Br)nc2ccccc21,92% (inactive)
15,CC(=O)N1CCCc2ccc(NS(=O)(=O)c3cccc(Cl)c3)cc21,80% (inactive)
16,COc1ccc(Cn2ccc3nc(C)c(C(=O)NCc4ccc(OC)cc4OC)cc3c2=O)cc1,25% (active)
17,CCN(C(=O)CSc1nc2ccccc2nc1Cc1ccc(F)cc1)c1cccc(C)c1,86% (inactive)
18,Cc1cc(-n2c(C)nc3ccccc3c2=O)ccc1NC(=O)c1cccc([N+](=O)[O-])c1C,0% (active)
19,O=C(CNS(=O)(=O)c1ccc(Cl)cc1)NC1CCCC1,67% (active)
20,CCOc1ccc2[nH]c(=O)c(CN(CC3CCCO3)C(=O)N(CC)CC)cc2c1 (stereo unspecified),98% (inactive)
21,Cc1ccc(Cl)cc1Nc1nc2ccccc2c2nncn12,104% (inactive)
22,Cc1cccn2c(=O)c(/C=C(\C#N)c3nc4ccccc4[nH]3)c(Oc3ccc(C(C)(C)C)cc3)nc12,93% (inactive)
23,COc1cccc(CNc2ccc3c(c2)ncn3C)c1OC,122% (inactive)
